Bioassay records deposited in PubChem BioAssay by Broad Institute.
Compounds with a hit are over-represented: about 2.1% of the library has one in this group of screens.
ROS inducer: ROS inducers in U2OS cancer cells, primary screen, cell-based, H2DCF-DA fluorescence; U2OS ROS induction; ROS induction (% of piperlongumine), % at 10 µM; hit rate 2% among 46,000; in the data active = ROS induction above about 79%, passing the limit was not always enough
YB-1 expression: inhibitors of YB-1 gene expression, primary screen, cell-based, fluorescence; delta delta Cp (YB-1 minus CDIP) (no concentration beside the values); hit rate 0.37% among 30,000; U2OS, qRT-PCR YB-1 vs CDIP delta delta Cp, 16 h; hits give high values; zero = DMSO, each unit about twofold;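 active = delta delta Cp rounded down to an integer at or above 3, about 3 SD of DMSO wells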;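 note: higher means less YB-1 transcript or more CDIP transcript relative to DMSO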
Each line names hits and unclear results; the compound was inactive in the other large screens.

CCC1CCc2nc3sc(C(=O)Nc4cc(Cl)ccc4OC)c(N)c3cc2C1 (stereo not drawn)	none (no result: YB-1 expression)
CCSc1nnc2n(/N=C/c3cccs3)cnn12	none (no result: YB-1 expression)
Cc1noc(C)c1NC(=O)Nc1cccc2c1O[C@H](CN(C)Cc1ccc(Oc3ccccc3)cc1)[C@H](C)CN([C@@H](C)CO)C2=O	none
C[C@@H]1CN([C@@H](C)CO)C(=O)c2cccc(NC(=O)C3CC3)c2O[C@@H]1CN(C)C(=O)Nc1ccc2c(c1)OCO2	YB-1 expression 3.7
Cc1cc2c(cc(C(=O)NCc3ccc(Cl)cc3)n2Cc2ccc(Cl)cc2)o1	none (no result: YB-1 expression)
Cc1ccc(SCc2nccn2Cc2ccc(Cl)cc2)cc1	none (no result: YB-1 expression)
C[C@@H]1CN([C@@H](C)CO)C(=O)c2cc(NC(=O)Nc3cccc4ccccc34)ccc2O[C@@H]1CN(C)C(=O)Nc1ccc(C(F)(F)F)cc1	none
CC(=O)c1ccc(NC(=O)CSc2ncnc3c2sc2nc4c(cc23)COC(C)(C)C4)cc1	none (no result: YB-1 expression)
CC(=C1C(=O)c2ccccc2C1=O)N1CCC(C(N)=O)CC1	none (no result: YB-1 expression)
CCC(=O)c1cn(S(=O)(=O)c2ccc(C)cc2)c2ccccc12	none (no result: YB-1 expression)
CCN(C(=O)c1cc2c(=O)[nH]c3ccc(C)cc3c2s1)c1ccccc1	none (no result: YB-1 expression)
CCc1ccc(NC(=S)Nc2ccccc2C(C)C)cc1	none (no result: YB-1 expression)
COc1ccc(NC(=O)N(C)C[C@@H]2Oc3c(cccc3N(C)C)C(=O)N([C@H](C)CO)C[C@H]2C)cc1	none
C[C@H]1CN([C@@H](C)CO)C(=O)c2cc(NC(=O)Nc3cccc4ccccc34)ccc2O[C@@H]1CN(C)C(=O)Nc1ccc(C(F)(F)F)cc1	ROS inducer 80
C[C@@H]1CN([C@@H](C)CO)C(=O)c2cccc(N(C)C)c2O[C@H]1CN(C)Cc1ccccc1	YB-1 expression 14
Cc1nc(C(=O)/C=C/N(C)C)cs1	none (no result: YB-1 expression)
CCOc1ccc(N=c2scc(-c3ccc(S(=O)(=O)N(CC)CC)cc3)n2CCCO)cc1	none (no result: YB-1 expression)
O=C(O)c1cc(-c2ccccc2)nc2ccccc12	none
CC1(C)Cc2nc(-c3ccccc3)nc(SCC(=O)Nc3ccc(Br)cc3)c2CO1	ROS inducer 113 (no result: YB-1 expression)
N#CC1=C(N)Nc2c(c(=O)oc3ccccc23)C1c1ccc(Br)cc1 (stereo not drawn)	ROS inducer 81
Cc1ccc(NC(=O)CSc2nc3c(sc4ccccc43)c(=O)n2CC2CCCO2)cc1C (stereo not drawn)	none (no result: YB-1 expression)
S=C(Nc1ccccc1)N1CCC(c2ccccc2)=N1	none (no result: YB-1 expression)
COc1ccc(-c2cnc3c(c2)C(=O)N([C@H](C)CO)C[C@H](C)[C@H](CN(C)C(=O)Nc2ccc4c(c2)OCO4)O3)cc1	none
C[C@@H]1CN([C@H](C)CO)C(=O)Cc2cc(NS(=O)(=O)c3ccc(F)cc3)ccc2O[C@H]1CN(C)Cc1ccc2c(c1)OCO2	ROS inducer 129
COc1cccc(-c2cnc3c(c2)C(=O)N([C@H](C)CO)C[C@H](C)[C@H](CN(C)C(=O)Nc2ccc(F)cc2)O3)c1	none
C/C=C/[C@H](CCn1cc([C@H](O)c2ccccc2)nn1)[Si](C)(C)c1ccc(OC)cc1	ROS inducer 110
C/C=C/[C@@H](CCn1cc([C@H](O)c2ccccc2)nn1)[Si](C)(C)c1ccc(OC)cc1	none
COc1ccc(C#Cc2cnc3c(c2)C(=O)N([C@H](C)CO)C[C@H](C)[C@H](CN(C)C(=O)Nc2ccccc2)O3)cc1OC	none
Cc1noc(C)c1NC(=O)N(C)C[C@@H]1Oc2c(NC(=O)Nc3ccc4c(c3)OCO4)cccc2C(=O)N([C@@H](C)CO)C[C@H]1C	ROS inducer 115
O=C(Oc1c(CN2CCOCC2)cc(Cl)c2cccnc12)c1ccc([N+](=O)[O-])cc1	none (no result: YB-1 expression)
COc1ccc(N2C(=O)c3c(c4ccccc4n3C)C2c2cccc(OC)c2)cc1 (stereo not drawn)	none (no result: YB-1 expression)
C=CCNC(=O)c1cc2c(=O)n3cccc(C)c3nc2n(CC2CCCO2)c1=N (stereo not drawn)	ROS inducer 90 (no result: YB-1 expression)
CCN(CC)c1ccc(-c2cc(C(=O)O)c3c(ccc4ccccc43)n2)cc1	ROS inducer 440 (no result: YB-1 expression)
O=C(NCCc1ccsc1)c1cc2c(s1)-c1ccccc1OC2	none (no result: YB-1 expression)
COc1ccc(NC(=O)c2cc3c(s2)-c2ccccc2SC3)cc1	none (no result: YB-1 expression)
CCOC(=O)c1csc(-c2cccs2)n1	none (no result: YB-1 expression)
C[C@@H]1CN([C@H](C)CO)C(=O)c2cccc(NC(=O)Nc3ccccc3)c2O[C@H]1CN(C)CC1CC1	none
COc1ccc(OC)c(NC(=O)CSc2nc(-c3ccccc3)nc3c2COC(C)(C)C3)c1	ROS inducer 77 (no result: YB-1 expression)
C[C@@H]1CN([C@H](C)CO)C(=O)c2cccc(NC(=O)C3CCOCC3)c2O[C@@H]1CN(C)C(=O)NC1CCCCC1	YB-1 expression 11
Cc1noc(C)c1NC(=O)N(C)C[C@@H]1Oc2c(NC(=O)Nc3ccc4c(c3)OCO4)cccc2C(=O)N([C@H](C)CO)C[C@@H]1C	none
COc1ccc(CCNC(=S)NC(=O)c2ccc(Cl)cc2Cl)cc1OC	none (no result: YB-1 expression)
CCOc1ccc(-c2c(C#N)c(N)nc(SCC(=O)c3ccc(Cl)cc3)c2C#N)cc1	none (no result: YB-1 expression)
O=S(=O)(C1=CC23CCCC2(C=C(S(=O)(=O)c2ccc(Cl)cc2)C3)C1)c1ccc(Cl)cc1 (stereo not drawn)	ROS inducer 81
C[C@@H]1CN([C@H](C)CO)C(=O)Cc2cc(N(C)C)ccc2O[C@@H]1CN(C)Cc1ccc(Oc2ccccc2)cc1	none
COc1cccc(S(=O)(=O)N(C)C[C@@H]2Oc3ncc(C#Cc4ccc(F)cc4)cc3C(=O)N([C@H](C)CO)C[C@@H]2C)c1	ROS inducer 103
Cc1c2cnn(-c3ccccc3)c(=O)c2c(C)n1CCCC(=O)NC1CCCCCC1	none (no result: YB-1 expression)
CC1CCN(CN2C(=S)SC3=NC(=O)CCCN32)CC1	none (no result: YB-1 expression)
C[C@@H]1CN([C@H](C)CO)C(=O)Cc2cc(NC(=O)NC3CCCCC3)ccc2O[C@@H]1CN(C)Cc1ccc(Oc2ccccc2)cc1	ROS inducer 131
CCOC(=O)c1cnc2c(ccc3ccccc32)c1NCC(C)C	none (no result: YB-1 expression)
CCOC(=O)c1cnc2ccccc2c1NCCc1ccccc1	ROS inducer 113 (no result: YB-1 expression)
O=CNC1c2ccccc2Oc2ccccc21	none (no result: YB-1 expression)
C=CCNC(=O)c1cc2c(=O)n3ccccc3nc2n(CCC)c1=N	none (no result: YB-1 expression)
C[C@@H]1CN([C@@H](C)CO)C(=O)c2cccc(NC(=O)Nc3ccc(F)cc3)c2O[C@H]1CN(C)Cc1ccc2c(c1)OCO2	ROS inducer 115
Cc1cccn2c(=O)c3cc(C(=O)NCC4CCCO4)c(=N)n(C4CCCCC4)c3nc12 (stereo not drawn)	ROS inducer 96 (no result: YB-1 expression)
O=C(CCCOc1ccc(Cl)cc1Cl)Nc1nccs1	none (no result: YB-1 expression)
COc1ccc(CN(C)C[C@@H]2Oc3c(NC(=O)Nc4ccc(OC)cc4)cccc3C(=O)N([C@H](C)CO)C[C@H]2C)cc1	none
